Compound activity from PubChem.
IL-1B inflam inh: inhibitors of inflammasome signaling (IL-1 beta secretion); actives 4.7% (n = 360,000); activity change, % at 57.5 µM; AID 743279; THP-1 LPS/ATP IL-1B secretion, AlphaLISA, 16 h; stronger effect = lower value; in the data active = activity change below about -50%; inconclusive = mostly about -30% to -49%; note: % is set by controls: 0 for no effect and ±100 for the full control effect
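THP-1 cells pretreated 1 hr with compounds (up to 57.5 uM final), then stimulated with LPS (250 ng/mL final) plus ATP (1.25 mM final); secreted IL-1B measured by AlphaLISA after 16 hr, decreased signal indicating inhibition.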
MCF10A rereplic: DNA re-replication induction in MCF 10a cells; actives 2.9% (n = 350,000); Potency, µM (doses to about 46.1 µM), for inactives: at the highest dose activity, positive = re-replication, hits mostly activators; AID 624296; MCF 10A DNA re-replication, Hoechst nuclear intensity, 48 h; note: potency is the fitted concentration of half-maximal effect; % of control where 0% means no effect; nearly all actives have a fitted effect of over 50% in size
Gal4-VP16 FLuc: Gal4-VP16 reporter inhibition counter-screen; Potency, µM (series often up to 53.6 µM), for inactives: at the top dose activity, negative = inhibition, usual class: inhibitors; actives 3.5% (n = 310,000); AID 2546; Drosophila S2 Gal4-VP16 UAS-luciferase, luminescence, 20 h;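 note: Gal4-VP16 expression switched on by copper sulfate through the metallothionein promoter; potency is the fitted concentration of half-maximal effect; % is set by controls: 0 for no effect and ±100 for the full control effect; nearly all actives have a fitted effect of over 50% in size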
RORgamma inh: inhibitors of mouse ROR gamma transcriptional activity; P51450; Drosophila S2 Gal4-RORgamma UAS-luciferase reporter, 20 h; Potency, µM (titrated, usually from 53.6 µM), without a hit: at the top dose activity change, negative = inhibition, usual class: inhibitors; actives 5.4% (n = 310,000); note: potency is the fitted concentration of half-maximal effect; % is set by controls: 0 for no effect and ±100 for the full control effect; nearly all actives have a fitted effect of over 60% in size
Target sequence (P51450 whole entry, looked up, the tested form may be a part): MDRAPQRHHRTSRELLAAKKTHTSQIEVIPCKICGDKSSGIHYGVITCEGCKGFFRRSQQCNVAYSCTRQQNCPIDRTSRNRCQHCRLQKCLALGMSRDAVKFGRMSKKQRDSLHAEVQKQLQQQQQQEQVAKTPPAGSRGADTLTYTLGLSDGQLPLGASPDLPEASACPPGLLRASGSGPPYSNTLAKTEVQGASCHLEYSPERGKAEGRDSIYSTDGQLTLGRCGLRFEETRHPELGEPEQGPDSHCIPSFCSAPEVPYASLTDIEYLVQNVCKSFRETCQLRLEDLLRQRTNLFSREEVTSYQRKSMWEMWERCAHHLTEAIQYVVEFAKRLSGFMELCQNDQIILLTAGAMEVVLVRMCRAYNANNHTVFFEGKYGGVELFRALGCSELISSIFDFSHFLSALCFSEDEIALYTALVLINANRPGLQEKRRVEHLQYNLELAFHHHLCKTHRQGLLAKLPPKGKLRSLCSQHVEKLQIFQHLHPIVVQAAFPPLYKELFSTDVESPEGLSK
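Drosophila Schneider cells stably carrying a metallothionein-driven Gal4 DBD–ROR gamma fusion and a UAS-Photinus luciferase reporter were exposed to compound for 1 hr, then induced with copper sulfate (700 uM final) for 20 hr at ambient temperature before luminescence reading.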
SW480 rereplic: DNA re-replication induction in SW480 cells; SW480 DNA re-replication, Hoechst DNA content imaging, 48 h; Potency, µM (doses to about 46.1 µM), for inactives: at the highest dose re-replication activation, most hits filed as activators; actives 1.8% (n = 340,000); AID 624297; note: potency is the fitted concentration of half-maximal effect; % of control where 0% means no effect; nearly all actives have a fitted effect of over 55% in size
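Quantitative HTS format with DMSO vehicle controls; 48 hr drug incubation at 37 C, then 40 min Hoechst staining and scanning imager measurement at 405 nm excitation.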
* marks the source's active call; other numbers are inactive results; ? = inconclusive; · = not tested or not shown; [ ] = dose if it differs, or a comment. Sampled rows, rich in hits. Any-hit rate of the full collection: about 11%. Unless noted, calls come from the whole dose curve; as a rule, active = well fitted curve in the direction sought with a large enough effect; inconclusive = small, poorly fitted or top-dose-only effect, or another doubt; inactive = no such curve, though single readings can be large; an effect the other way counts as inactive or inconclusive.

SMILES	IL-1B inflam inh	MCF10A rereplic	Gal4-VP16 FLuc	RORgamma inh	SW480 rereplic
COC(=O)CCC(=O)OC1(C)C(=O)C=C2C=C(CCCNC(=O)OC(C)(C)C)OC=C2C1=O (centres undefined)	·	·	-11%	1%	·
COc1ccc(OCC(O)Cn2c(=N)n(CCN3CCOCC3)c3ccccc32)cc1 (centres undefined)	-62*	17%	-10%	-2%	-2%
CC(=O)c1ccc(N2CCN(C(=O)c3ccccc3SCC(=O)NCc3ccco3)CC2)c(F)c1	1	1%	·	·	-8%
COc1ccc(CC(=O)N2N=C(c3ccncc3)CC2(O)C(F)(F)F)cc1 (centres undefined)	34	?	-3%	11µM*	18µM*
CC(=O)N(C)c1ccc(N=Nc2c(C)[nH]n(-c3ccccc3)c2=O)cc1	9	-8%	?	20µM*	9%
CC=Cc1cc2c(c(=O)o1)C(=O)C(O)C(C)O2 (centres undefined)	-101*	12µM*	·	·	18µM*
C/C(Cl)=C\Cn1c(O)c(N=NC(N)=S)c2ccccc21	-5	15%	5µM*	3.5µM*	?
O=C(NC(=S)Nc1c(Cl)cc(Cl)cc1Cl)c1ccccc1	-1	·	·	·	·
COc1ccc(NC(=S)Nc2cccc3cnccc23)cc1	13	13%	1%	-32%	-4%
O=C(CNC(=S)N(CCCN1CCOCC1)Cc1cccs1)NC1CCCCC1	7	9%	-6%	-43%	11%
CCC1(c2ccccc2)NC(=S)N(c2ccc(C)c(C)c2)N1 (centres undefined)	25	-2%	?	2.8µM*	-6%
CCCCN(CC)c1nc(N)c2c(N)nc(OCC)cc2c1C#N	-16	23µM*	1%	12%	?
COC(=O)[C@@H]1CC[C@H](C)[C@@H](c2ccc(C)cc2)N1C(=O)c1ccc(/C=N/O[C@@H](C)CN2CCCCc3nc(C)c(C)cc32)cc1	·	?	20µM*	?	25%
CCOC(=O)c1ccc(Oc2nc(NC(C)(C)C)nc(N(C)C)n2)cc1	-15	16µM*	-3%	-5%	?
O=C(Nc1ccc(N2CCN(C(=O)c3ccco3)CC2)cc1)c1cccs1	-52*	0%	17%	?	-1%
O=[N+]([O-])c1cc(CN2CCOCC2)c2cccnc2c1O	16	11%	4%	3%	?
CCNc1nc(NCC)n2c(SCC(=O)Nc3ccc(C)c(C)c3)nnc2n1	7	-5%	·	·	-77%
C/C(=C\C(=O)c1ccc(Br)cc1)NNC(=O)c1ccc(O)cc1	69	3%	4.5µM*	5µM*	?
Cc1cc(C)c2nc(N3CCCN(C(=O)c4ccco4)CC3)c(C#N)cc2c1	?	?	?	?	-2%
O=[N+]([O-])c1ccc(Cl)c2cccnc12	-22	-2%	-12%	21%	17%
O=C(Nc1ccc(N2CCN(C(=O)c3cccs3)CC2)cc1)c1ccccc1Cl	-57*	?	-5%	29%	23µM*
CC(C)(C)C(=O)NC(=S)NNC(=O)c1ccncc1	9	4%	0%[10 µM]	?	?
Nc1n[nH]c(N)c1N=Nc1cccc(F)c1	-78*	-1%	-12%	3%	0%
COc1ccc(/C=C2\SC(=O)N(CCCC(=O)Nc3ccc(C(=O)O)cc3)C2=O)cc1	0	·	·	·	·
COc1ccccc1/C=C1\SC(=S)N(CCC(=O)N2CCN(C)CC2)C1=O	-59*	12%	-27%	-32%	?
SMILES	IL-1B inflam inh	MCF10A rereplic	Gal4-VP16 FLuc	RORgamma inh	SW480 rereplic
COc1cc(CCCN2C(=S)NC[C@H]2Cc2ccc(O)cc2)cc(OC)c1OC	2	-12%	-9%	33%	-2%
CCCCN(C(=O)c1cccc(S(=O)(=O)N(CC)c2ccccc2)c1)c1c(N)n(CC(C)C)c(=O)[nH]c1=O	0	3%	·	·	-36%
COC(=O)C1=C[C@@H](C(=O)OC)[C@@H]2C3=C(C(=O)C2(C)C)[C@H](c2ccccc2)[C@@H]2C(=O)N(c4ccccc4)C(=O)[C@@H]2[C@@H]3C1	·	·	0%	14%	·
C=CCc1cccc(C2Nc3ccccc3C(=O)N2O)c1O (centres undefined)	-6	26%	?	7.1µM*	-3%[9.22 µM]
O=C1C(C=NCc2ccccn2)=C(O)c2ccccc21	0	-3%	5µM*	2.5µM*	-2%
Cc1[nH]nc2c1C(c1cc(Br)cs1)C(C#N)=C(N)O2 (centres undefined)	-101*	?	7.1µM*	0.71µM*	?
CC(C)C[C@@H](CC(=O)N[C@@H](CCC(=O)O)CC(=O)O)NC(=O)[C@@H]1CNCC[C@H]1NC(=O)C[C@@H](NC(=O)C[C@H](CO)NC(=O)[C@@H]1CNCC[C@H]1N)C(C)C	·	·	6%	-15%	·
O=C(CCl)NCCNC(=O)c1cc(OCC(F)(F)F)ccc1OCC(F)(F)F	-60*	?	-7%	14%	?
Cc1nc(CN2CCN(S(=O)(=O)c3c(Cl)cc(Br)cc3Cl)CC2)cs1	-53*	15%	·	·	-1%
CCOC(=O)c1ccc(S(=O)(=O)N2CC(=O)Nc3ccccc32)cc1	17	?	-18%	8%	15µM*
Cc1cc(C)c(C(N)=O)c(SCC(=O)c2ccc(Cl)cc2)n1	-20	?	?	15%	?
CC1=C(C(=O)OCc2ccccc2)C(c2ccc(C3CCCCC3)cc2)NC(=O)N1CCCCCC(=O)O (centres undefined)	·	·	-7%	17%	·
CNc1ccc(Br)cc(C(=O)/C=C/c2cccc(OC)c2)c1=O	-101*	18µM*	?	?	?
S=c1[nH]nc(C2CCCCC2)n1/N=C/c1ccccc1Cl	25	?	?	11µM*	-1%
C/C(=N\Nc1nc(C)cc(C)n1)c1ccc(C)o1	-2	-2%	10µM*	7.1µM*	-11%
Clc1ccc(Cl)c(OCCCCNCc2ccccc2)c1	-102*	24%	-13%	-39%	6%
CCOc1ccc(NCc2nc3ccccc3n2CCOc2ccccc2)cc1	-96*	?	?	?	?
Cc1cnc(NC(=O)CC2OC(=O)c3ccccc32)s1 (centres undefined)	16	-15%	·	·	-76%
Cn1cc(-c2nc3cnc(N4CCOCC4)nc3n(CCC#N)c2=O)c2ccccc21	·	·	5%	22%	·
CCOC(=O)[C@]12CCCC=C1N(Cc1ccco1)C(=O)[C@H](CC(=O)NCC1CCCCC1)C2	-20	·	·	·	·
COc1cc2c(cc1OC)-c1cc(Nc3ccc(F)cc3)nc(=O)n1CC2	-51*	-2%	-9%	12%	-1%
CC1=C(C)CS(=O)N(S(=O)(=O)c2ccc(Cl)cc2)C1 (centres undefined)	-93*	?	6.3µM*	?	?
Cc1cc(-c2nc(C)c(C(=O)NN)s2)no1	12	18µM*	?	-109%	?
[O-]/C(=C(\C(=S)Nc1cccc2ccccc12)[n+]1cccc(CO)c1)c1ccc(Cl)s1	0	-2%	7%	-42%	-1%
O=C(CCCN1CCOCC1)c1ccc2c(c1)OCCO2	4	?	?	?	2%
